Test results published in PubChem BioAssay (NCATS).
“And” between values parts separate entries of the source, which are not always exact repeats. Equal values may be shown once. Results filed as inconclusive are left out. A call without a number means that no potency is given here. The source made the active and inactive calls. Unless noted, calls follow the shape of the dose curve; as a rule, active = well fitted curve in the direction sought with a large enough effect; inconclusive = small, poorly fitted or top-dose-only effect, or another doubt; inactive = no such curve, though single readings can be large; an effect the other way counts as inactive or inconclusive.

What was measured:
[1] = qHTS Assay for Lipid Storage Modulators (AID 1519; calls by dose curve); conditions: Drosophila S3 cells, BODIPY lipid droplet/cell ratio, laser cytometry, cells loaded with oleic acid
Summary of the method: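 Cells seeded at 5,000 per well were treated with compounds over a concentration series and loaded with oleic acid (400 uM, as added). Lipid droplet fluorescence (488 nm excitation, 500-530 nm channel) was read by laser-scanning cytometry and normalized to 20 uM Triacsin C.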

[2] = molecular target: DNA repair nuclease/redox regulator APEX1 (Homo sapiens) (UniProt P27695); test: qHTS Validation Assay for Inhibitors of the Human Apurinic/apyrimidinic Endonuclease 1 (APE1) (AID 1705;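 also: TAMRA fluorescence gain over two minutes as APE1 cuts a quenched THF abasic duplex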); conditions: purified APE1 endonuclease activity, fluorescence, titration; series mostly up to 57.1 µM
Summary of the method: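 Read-out: TAMRA fluorescence (525 nm ex, 598 nm em) from cleavage of a quenched THF abasic-site duplex, 50 nM final; activity taken as intensity change between third and first of three reads 60 s apart.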

[3] = Counterscreen for APE1 Inhibitors: Fluorescent Dye Displacement Validation Assay (AID 1707); conditions: fluorescent dye displacement from DNA; series mostly up to 57.1 µM
Summary of the method: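 Thiazole Orange (250 nM) bound to 50 nM TAMRA-labelled dsDNA with tetrahydrofuran abasic site; displacement by DNA-binding compounds lowers fluorescence. Buffer 50 mM Tris-HCl pH 7.5, 50 mM NaCl, 2 mM MgCl2, 0.01% Tween-20; endpoint read at 480/540 nm.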

[4] = molecular target: Endonuclease 4 (Escherichia coli (strain K12)) (UniProt P0A6C1); test: Counterscreen for APE1 Inhibitors: qHTS Validation Assay for Inhibitors of Endonuclease IV (AID 1708); conditions: E. coli endonuclease IV, DNA cleavage fluorescence; series mostly up to 57.1 µM
Summary of the method: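 Concentration-response counterscreen run identically to the APE1 assay: 15 min room-temperature preincubation of 2 nM enzyme with compound, reaction started with 50 nM quenched abasic DNA, progress taken from kinetic fluorescence.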

[5] = qHTS for differential inhibitors of proliferation of Plasmodium falciparum line 7G8 (AID 1815); conditions: Plasmodium falciparum 7G8 proliferation inhibition; series mostly up to 28.7 µM;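 also: parasite growth measured after three days of incubation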
[6] = qHTS for differential inhibitors of proliferation of Plasmodium falciparum line GB4 (AID 1816); conditions: Potency: Plasmodium falciparum GB4 proliferation inhibition; series mostly up to 28.7 µM;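 also: parasite growth measured after 72 h incubation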; also: potency is read from the fitted curve at half-maximal effect
[7] = qHTS for differential inhibitors of proliferation of Plasmodium falciparum line 3D7 (AID 1876);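 also: parasite growth measured after three days of culture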; conditions: P. falciparum 3D7 proliferation inhibition; series mostly up to 28.7 µM
[8] = qHTS for differential inhibitors of proliferation of Plasmodium falciparum line D10 (AID 1877); conditions: series mostly up to 28.7 µM;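 also: parasites grown with compound for 72 h before DNA staining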
[9] = qHTS for differential inhibitors of proliferation of Plasmodium falciparum line Dd2 (AID 1882); conditions: Potency: Plasmodium falciparum Dd2 proliferation inhibition; series mostly up to 28.7 µM; also: nearly all actives have a fitted effect of over 65% in size; also: potency is read from the fitted curve at half-maximal effect
Summary of the method: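 Dd2-infected erythrocytes (0.3% parasitemia, 2.5% hematocrit final) incubated with compound 72 h at 37 C, 5% CO2; lysed with saponin/Triton buffer containing SYBR Green I, incubated overnight in the dark, then read by fluorescence (485/535 nm). Normalized to 0.29 uM artemisinin and DMSO.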

[10] = qHTS for differential inhibitors of proliferation of Plasmodium falciparum line W2 (AID 1883); conditions: Potency: Plasmodium falciparum W2 proliferation inhibition; series mostly up to 28.7 µM;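 also: parasites grown with compound for 72 h before lysis and staining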; also: potency is read from the fitted curve at half-maximal effect
[11] = measured here: cell count channel max response
[12] = measured here: lipid channel max response

Sequence of DNA repair nuclease/redox regulator APEX1 (Homo sapiens) (P27695 whole entry, looked up): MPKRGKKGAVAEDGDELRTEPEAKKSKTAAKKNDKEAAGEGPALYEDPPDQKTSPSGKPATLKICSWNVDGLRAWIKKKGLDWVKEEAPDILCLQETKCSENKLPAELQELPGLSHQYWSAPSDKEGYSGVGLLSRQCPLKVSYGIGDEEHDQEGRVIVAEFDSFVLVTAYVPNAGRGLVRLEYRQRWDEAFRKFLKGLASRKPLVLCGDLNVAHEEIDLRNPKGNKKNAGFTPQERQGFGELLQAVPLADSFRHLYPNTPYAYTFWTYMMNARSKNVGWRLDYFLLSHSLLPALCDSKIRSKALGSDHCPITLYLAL

| Structure (SMILES) | activity change, negative = inhibition ([1]; at 25.7 µM (top of the series)) | activity change, negative = inhibition ([1]; at 57.5 µM (top of the series)) | max response [1, 11] | max response [1, 12] | Potency [2] | outcome [3] | Potency [4] | Potency [5] | Potency [6] | Potency [7] | Potency [8] | Potency [9] | Potency [10] |
| --- | --- | --- | --- | --- | --- | --- | --- | --- | --- | --- | --- | --- | --- |
| CC1=NS(=O)(=O)c2cc(Cl)ccc2N1 | 4.02% (inactive) | 14.6% (inactive) | 8.52% and 9.84% | 14.7% and 27.6% | inactive | inactive | inactive | inactive | inactive | inactive | inactive | inactive | inactive |
| CN(C)CCN(Cc1cccs1)c1ccccn1 | 0.542% (inactive) | 3.3% (inactive) | 2.28% and 15.7% | 3.57% and 22% | inactive | inactive | inactive |  | 5.62 µM (active) | inactive | inactive | 7.08 µM (active) | 3.16 µM (active) |
| Cc1ccc(/C(=C\CN2CCCC2)c2ccccn2)cc1 |  | 3.64% (inactive) and 0.151% (inactive) | 7.98% and 15.3% | 14.1% and 15.5% | inactive | inactive | inactive |  |  |  |  |  |  |
| CCCOc1ccccc1-c1nc2n[nH]nc2c(=O)[nH]1 | -0.67% (inactive) | 9.88% (inactive) and -1.66% (inactive) | 4.38% and 27.6% and 39.3% | 5.08% and 45.2% and 35.5% |  | inactive |  |  |  |  | inactive | inactive |  |
| CCN(CC)CC(=O)Nc1c(C)cccc1C | 0.593% (inactive) | 2.9% (inactive) | -1.17% and 18.4% | 2.13% and 21.4% | inactive | inactive |  | inactive |  | inactive | inactive | inactive | 14.1 µM (active) |
| CC(=O)Nc1nnc(S(N)(=O)=O)s1 | -1.69% (inactive) | -0.868% (inactive) | 6.43% and 19.5% | 5.21% and 17% |  | inactive | inactive | inactive | inactive | inactive | inactive | inactive | inactive |
| CCCCNc1ccc(C(=O)OCCN(C)C)cc1 | 3.23% (inactive) | 14.3% (inactive) | -0.19% and 24.9% | 3.57% and 43.3% | inactive | inactive |  | inactive |  |  |  | inactive | inactive |
| CC[N+](C)(C)c1cccc(O)c1 | 1% (inactive) | 8.9% (inactive) and 0.601% (inactive) | 22.3% and 9.17% and -28.2% | 23.6% and 20.6% and -27.6% | inactive | inactive | inactive | inactive | inactive |  |  | inactive | inactive |
| CC(C)(Oc1ccc(CCNC(=O)c2ccc(Cl)cc2)cc1)C(=O)O | -0.881% (inactive) |  | -0.576% | -0.58% |  |  |  |  |  |  |  |  |  |
